This passage reports outcome and AC50 results from PubChem BioAssay AID2284366 (EPA ToxCast).

By AC50 is commonly meant the concentration giving half of the maximal activity seen.

Results filed as inconclusive are left out. Active and inactive are the calls of the source. How the source made its calls: active means hit-call score of the fitted dose curve at least 0.9, where 1 is the maximum; inconclusive means response in the unintended direction; inactive means score below 0.9.

The subject of the test is zebrafish Peroxisome Proliferator-activated Receptor gamma (PPARg), gene 557037. Briefly: ATG_zfPPARg_EcoTox2: Attagene TRANS-FACTORIAL EcoTox-2 HepG2 Assay for zebrafish Peroxisome Proliferator-activated Receptor gamma (PPARg). The method, then:
ATG_EcoTox2 is a cell-based, multiplexed assay created by modifying the existing Attagene TRANS-FACTORIAL system to include a panel of nuclear receptors from some or all the following species: human (Homo sapiens), african clawed frog (Xenopus laevis), rainbow trout (Oncorhynchus mykiss), japanese medaka (Oryzias latipes), and zebrafish (Danio rerio). The ECOTOX2-FACTORIAL format uses HepG2, a human liver cell line, with measurements taken at 24 hours after chemical dosing in a 24-well plate. ATG_zfPPARg_EcoTox2 is one of 29 assay components calculated in the ATG_EcoTox2 assay. It is designed to make measurements of mRNA induction, a form of inducible reporter, as detected with fluorescence intensity signals by Reverse transcription polymerase chain reaction (RT-PCR) and Capillary electrophoresis technology.The assay endpoint ATG_zfPPARg_EcoTox2 was analyzed in the positive analysis fitting direction relative to DMSO as the negative control and baseline of activity. Using a type of inducible reporter, measures of mRNA for gain-of-signal activity can be used to understand the reporter gene at the transcription factor-level as they relate to the gene PPARg. Furthermore, this assay endpoint can be referred to as a primary readout, because this assay has produced multiple assay endpoints where this one serves a reporter gene function. To generalize the intended target to other relatable targets, this assay endpoint is annotated to the nuclear receptor intended target family, where the subfamily is non-steroidal.
Human liver HepG2 cells are transiently transfected with multiple reporter transcription units (MRTUs) in 6-well plates using FuGene 6 reagent (Roche; 3 ml FuGene/1 mg DNA). The MRTU constructs are regulated by a cis-regulating element (promoter). Each RTU expresses a GAL4-UAS that regulates the transcription of a nearby target reporter gene sequence. A major difference between the CIS and TRANS system is that in CIS activities of endogenous TFs are measured, whereas the TRANS assay evaluates changes in activities of exogenous, chimeric NR-Gal4 proteins. […] At the end of 24 hour incubation, total RNA was isolated using TriZol reagent (Invitrogen). The isolated RNA is then reverse-transcribed using oligo(dT) primer and Mo-MLV reverse transcriptase (Invitrogen) with DNAse I (Ambion) treatment for 30 min. The one-tenth of the produced cDNA was amplified by PCR using Taq DNA polymerase (Invitrogen) and two reporter sequence-specific primers. The PCR products were fluorescently labeled by primer extension with 6-arboxyfluorescein (6-FAM) 5'-labeled reporter sequence-specific primer (2 min at 95 C, 20 s at 68 C and 10 min at 72 C) and these products were digested with 5U of HpaI (New England Biolabs) for 2h at 37 C. The fragments were purified using Qiaquick PCR columns (Qiagen), analyzed on an ABI 3130xL genetic analyzer (Applied Biosystems) with peak positions identified by using a set of X-rhodamine (ROX)-labeled MapMarker1000 molecular weight standards (BioVentures). The raw capillary electrophoresis data was processed using Attagraph software (Attagene).
Regarding `CC(C)(Oc1ccc(Cl)cc1)C(=O)O`, the result was inactive.

As to `Cc1ccc(C)c(OCCCC(C)(C)C(=O)O)c1`, the compound was classed as inactive.

For the compound `C[C@]12C=CC(=O)C=C1CC[C@@H]1[C@@H]2C(=O)C[C@@]2(C)[C@H]1CC[C@]2(O)C(=O)CO`, the compound was called inactive.

As to `CC(C)OC(=O)C(C)(C)Oc1ccc(C(=O)c2ccc(Cl)cc2)cc1`, the result was inactive.

With `Cc1nc(-c2ccc(C(F)(F)F)cc2)sc1C(=O)NCc1ccc(OC(C)(C)C(=O)O)cc1`, the AC50 was 21.3 µM (active).

For `C=C(c1ccc(C(=O)O)cc1)c1cc2c(cc1C)C(C)(C)CCC2(C)C`, the half-maximal activity concentration (AC50) was 2.23 µM (active).

As for `Cc1c(C)c2c(c(C)c1O)CCC(C)(COc1ccc(CC3SC(=O)NC3=O)cc1)O2` (stereo not given), the outcome was inactive.

In the case of `CN(CCOc1ccc(CC2SC(=O)NC2=O)cc1)c1ccccn1` (stereo not given), the compound was classed as inactive.

Consider `Cc1cccc(Nc2cc(Cl)nc(SCC(=O)O)n2)c1C`, for which the compound was classed as inactive.

In the case of `C[C@@H]1C[C@H]2[C@@H]3CCC4=CC(=O)C=C[C@]4(C)[C@@]3(F)[C@@H](O)C[C@]2(C)[C@@]1(O)C(=O)COP(=O)(O)O`, the compound was classed as inactive.
